# Experimental data from PubChem BioAssay (NCATS).
# Results filed as inconclusive are left out. A call without a number means that no potency is given here. Values without a mark were called inactive. Active and inactive are the calls of the source. Calls follow the shape of the dose curve; as a rule, active = well fitted curve in the direction sought with a large enough effect; inconclusive = small, poorly fitted or top-dose-only effect, or another doubt; inactive = no such curve, though single readings can be large; an effect the other way counts as inactive or inconclusive.
# Experiments:
# [1] = Quantitative highthroughput screen to assess conditional lethalithy of NOMO1 cells grown in RPMI1640 with untreated serum (RPMI+s) (AID 1963876); also: nearly all actives have a fitted effect of over 35% in size; also: potency is read from the fitted curve at half-maximal effect
# How it was run: (§1)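 Each medium arm—HPLM with 10% dialyzed FBS, or RPMI1640 with 5 mM glucose and 10% untreated or dialyzed FBS—was screened against an 11-point, 3-fold compound titration for 48 h at 37 °C, with CellTiter-Glo luminescence as endpoint.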
# [2] = Quantitative highthroughput screen to assess conditional lethalithy of NOMO1 cells grown in RPMI1640 with dialyzed fetal bovine serum (RPMI+ds) (AID 1963877); also: nearly all actives have a fitted effect of over 30% in size; also: potency is read from the fitted curve at half-maximal effect; as to viability: series mostly up to about 46 µM
# How it was run: as §1
# [3] = Quantitative highthroughput screen to assess conditional lethalithy of NOMO1 cells grown in Human Plasma-Like Medium with dialyzed fetal bovine serum (HPLM+ds) (AID 1963878); also: nearly all actives have a fitted effect of over 35% in size; also: potency is read from the fitted curve at half-maximal effect
# How it was run: as §1
# [4] = Quantitative highthroughput screen to assess conditional lethalithy of P12 Ichikawa cells grown in Human Plasma-Like Medium with dialyzed fetal bovine serum (HPLM+ds) (AID 1963879); details: Potency: viability; also: nearly all actives have a fitted effect of over 35% in size; also: potency is read from the fitted curve at half-maximal effect; as to viability: series mostly up to about 46 µM
# How it was run: as §1
# [5] = Quantitative highthroughput screen to assess conditional lethalithy of P12 Ichikawa cells grown in RPMI1640 with untreated serum (RPMI+s) (AID 1963881); details: Potency: viability; also: nearly all actives have a fitted effect of over 35% in size; also: potency is read from the fitted curve at half-maximal effect; as to viability: series mostly up to about 46 µM
# How it was run: as §1
# [6] = Quantitative highthroughput screen to assess conditional lethalithy of SEM cells grown in RPMI1640 with unreated serum (RPMI+s) (AID 1963883); also: nearly all actives have a fitted effect of over 35% in size
# How it was run: as §1
# [7] = Quantitative highthroughput screen to assess conditional lethalithy of SEM cells grown in RPMI1640 with dialyzed fetal bovine serum (RPMI+ds) (AID 1963884)
# How it was run: as §1
# [8] = Quantitative highthroughput screen to assess conditional lethalithy of SEM cells grown in Human Plasma-Like Medium with dialyzed fetal bovine serum (HPLM+ds) (AID 1963882); also: nearly all actives have a fitted effect of over 35% in size; also: potency is read from the fitted curve at half-maximal effect; as to viability: series mostly up to about 46 µM
# How it was run: as §1
# [9] = Cellular viability qHTS for adrenocortical cancer (ACC) cell line NCI-H295R (AID 1963990); also: nearly all actives have a fitted effect of over 60% in size; also: potency is read from the fitted curve at half-maximal effect
# How it was run: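 Viability of NCI-H295R after 48 h of treatment (final up to 46 uM) measured through cellular ATP luminescence.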
# [10] = Quantitative highthroughput screen to assess conditional lethalithy of P12 Ichikawa cells grown in RPMI1640 with dialyzed fetal bovine serum (RPMI+ds) (AID 1963880); details: Potency: P12-Ichikawa viability; also: nearly all actives have a fitted effect of over 35% in size
# How it was run: as §1
# [11] = Cellular viability qHTS for adrenocortical cancer (ACC) cell line SW-13 (AID 1963989); details: SW-13 ACC cells viability, CellTiter-Glo, 48 h; activity (max response): stronger effect = lower value;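 also: cells grown in serum-free medium with ITS supplement; nearly all actives have a fitted effect of over 65% in size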
# How it was run: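 Here, serum-free SW-13 cultures were dosed up to 46 uM. Following 48 h, ATP-dependent luminescence (CellTiter-Glo) reported viable cells, and logistic modeling produced IC50 values.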
Structure (SMILES),Potency [1],Potency [2],Potency [3],Potency [4],Potency [5],Potency [6],Potency [7],Potency [8],Potency [9],Potency [10],activity (max response) [11] [%]
CC(=O)OCC(=O)[C@@]1(O)CC[C@H]2[C@@H]3CCC4=CC(=O)C=C[C@]4(C)[C@@H]3[C@@H](O)C[C@@]21C,inactive,inactive,inactive,inactive,inactive,inactive,inactive,,,,
O=C1CCc2cc(OCCCCc3nnnn3C3CCCCC3)ccc2N1,inactive,inactive,inactive,inactive,inactive,inactive,inactive,inactive,inactive,,
O=c1c(O)c(-c2ccc(O)cc2)oc2cc(O)cc(O)c12,inactive,inactive,inactive,inactive,,,,inactive,inactive,inactive,-9.76
Cc1c(C)c2c(c(C)c1O)CCC(C)(COc1ccc(CC3SC(=O)NC3=O)cc1)O2 (stereo unspecified),inactive,inactive,inactive,inactive,inactive,,,16.6 µM (active),inactive,,
C[C@H]1Oc2cc(cnc2N)-c2c(nn(C)c2C#N)CN(C)C(=O)c2ccc(F)cc21,inactive,inactive,inactive,inactive,,inactive,inactive,inactive,17.8 µM (active),,-27
O=C(c1ccc(F)c(F)c1Nc1ccc(I)cc1F)N1CC(O)([C@H]2CCCCN2)C1,0.743 µM (active),0.743 µM (active),0.526 µM (active),8.33 µM (active),8.33 µM (active),,,inactive,,,
